In PubChem BioAssay (EPA / NIEHS):
Activity calls are given as the source filed them. How the source made its calls: active means hit-call score of the fitted dose curve at least 0.9, where 1 is the maximum; inactive means score below 0.9.

What follows are compounds tested on adenosine kinase (ADK) gene, ADK (gene 132) (assay: LTEA_HepaRG_ADK: Life Technologies and Expression Analysis (LTEA) Assay for adenosine kinase (ADK) gene using HepaRG (AID 2283471)). Conditions: mRNA level, 48 h; actives raise or lower the signal.
Method in brief: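 Following 48 h exposure of HepaRG cells in 0.5% DMSO (top concentration 100 uM, duplicate wells), ADK mRNA induction or suppression was measured by qRT-PCR, normalised to ACTB/GAPDH/POLR2A, and fitted bidirectionally relative to vehicle.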

outcome, inactive:
CC1(C)C(=O)N(Br)C(=O)N1Br
CC(=O)OCCC(C)C
CC(=O)c1ccc2c(c1)[C@H](NC(=O)c1ccc(F)cc1)[C@@H](O)C(C)(C)O2
O=C(CCCCCCCCc1cccnc1)N1CCC(C=C(c2ccccc2)c2ccccc2)CC1
Cn1cnc([N+](=O)[O-])c1Sc1ncnc2nc[nH]c12
C1=CCCC=CCCC=CCC1
O=c1[nH]c2ccc(S(=O)CCN3CCC(Cc4ccc(F)cc4)CC3)cc2o1 (stereo not given)
Cn1c(=O)c2c(ncn2C)n(C)c1=O
O=C1OC(=O)C2C3C=CC(C3)C12 (stereo not given)
CC(C)=CCCC(C)CCO (stereo not given)
Cn1c(=O)cc(Oc2ccc(F)cc2F)c2cnc(NCC(C)(C)O)nc21
CC(C)CC(C)(O)C#CC(C)(O)CC(C)C (stereo not given)
Clc1nc(Cl)c(Cl)c(Cl)c1Cl
COC(=O)c1c(Cl)c(Cl)c(C(=O)OC)c(Cl)c1Cl
CCn1nc(Cc2ccccc2)cc1C1CCN(C[C@H]2C[C@H](N(C)[C@@H](C(=O)O)C(C)C)C[C@@H]2c2cccc(F)c2)CC1
CCC(C)(C)C(=O)O[C@H]1C[C@@H](C)C=C2C=C[C@H](C)[C@H](CC[C@@H]3C[C@@H](O)CC(=O)O3)[C@H]21
CCCC(=O)OCC
CC(C)CCCCCCOC(=O)c1ccc(C(=O)OCCCCCCC(C)C)c(C(=O)OCCCCCCC(C)C)c1
C[C@](N)(Cc1ccc(O)c(O)c1)C(=O)O
COc1ccc(-n2nc(C(F)F)cc2-c2ccc(S(C)=O)cc2)cc1 (stereo not given)
